Drawing on PubChem BioAssay (NCATS), this text covers Potency, activity change, negative = cytotoxicity and outcome for five compounds.

SMILES strings stand for the structures. “And” between values parts separate entries of the source, which are not always exact repeats. Equal values may be shown once. Results filed as inconclusive are left out. Some compounds were tested as several samples or in several runs, with calls that do not always agree. The source made the active and inactive calls. Unless noted, calls follow the shape of the dose curve; as a rule, active = well fitted curve in the direction sought with a large enough effect; inconclusive = small, poorly fitted or top-dose-only effect, or another doubt; inactive = no such curve, though single readings can be large; an effect the other way counts as inactive or inconclusive.

Assay [1] can be described thus: Cell Viability - MRC5 (AID 434; calls by dose curve;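 also: potency is read from the fitted curve at half-maximal effect; cells exposed to compound for 40 hours at 37 °C; potency reflects cytotoxicity seen as loss of intracellular ATP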). The following applies: MRC5 lung fibroblast viability, qHTS. Summed up:
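Decrease in intracellular ATP, quantified by luciferase light output, reflects compound toxicity toward MRC5 cells exposed for 40 hr in complete culture medium. Concentration-response curves, scaled between DMSO and 100 uM tamoxifen, gave AC50 values.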

Assay [2] in a line: Cell Viability - SK-N-SH (AID 435; calls by dose curve;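 also: potency is read from the fitted curve at half-maximal effect; compound exposure lasted 40 h at 37 °C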). Particulars: SK-N-SH neuroblastoma cell viability qHTS. Summed up:
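Human neuroblastoma line, 40 h exposure at 37 °C, ATP quantified via luciferase luminescence; DMSO and 100 uM tamoxifen define 0 and 100% inhibition for AC50 fitting.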
In general terms: In qHTS, concentration-response curves come from the screen itself.

The nature of assay [3]: Cell Viability - NIH 3T3 (AID 541). Also: nearly all actives have a fitted effect of over 25% in size. Also: potency is read from the fitted curve at half-maximal effect.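 As to activity change, negative = cytotoxicity: plate controls were DMSO alone for no effect and tamoxifen positive control for full effect.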 Particulars: NIH 3T3 cell viability, qHTS; activity change, negative = cytotoxicity: at 92.2 µM (top of the series). Summed up: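 In this cytotoxicity screen, acute toxicity is scored as an ATP drop measured by CellTiter-Glo in NIH 3T3 fibroblasts following a 40 hr, 37 °C incubation with compound.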
Assay [4] can be described thus: Cell Viability - Mesenchymal (AID 546).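 Also: cells exposed to compound for 40 hours before reading.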 The following applies: mesenchymal cells viability, qHTS; activity change, negative = cytotoxicity: at 91.7 µM (top of the series). The method, boiled down: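 In this qHTS cytotoxicity format, glomerulus-derived human mesenchymal kidney cells received compound for 40 hr, then luciferase-based ATP quantitation. Concentration-response data were fitted with the Hill equation.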

The nature of assay [5]: Cellular Toxicity (caspase-3) HepG2 (AID 654).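 Also: cells exposed to compound for 16 hours before reading.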 The following applies: HepG2 caspase-3 activation, luminescence, 0% = DMSO only, 100% = tamoxifen; series mostly up to 92.2 µM. The method, boiled down: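 Concentration-response AC50 values reflect caspase-3/7 induction in HepG2 cells after 16 hours of compound exposure, quantified by luminescence from liberated aminoluciferin and referenced to 100 uM tamoxifen as full stimulation.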

Assay [6] is described as follows: Cellular Toxicity (caspase-3) HUV-EC-C (AID 656). Particulars: HUV-EC-C cells, caspase-3 activation (apoptosis), vehicle = 0, 100 µM tamoxifen = 100%; series mostly up to 92.2 µM. The method, boiled down: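 Concentration-dependent caspase 3/7 induction was assessed in HUV-EC-C cells exposed for 16 hours. Data scaled between DMSO and tamoxifen (100 uM) controls.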

Assay [7] is described as follows: Cellular Toxicity (caspase-3) BJ (AID 658). The following applies: BJ fibroblasts, luminescence, normalized: DMSO 0%, staurosporine 100%; series mostly up to 91.7 µM. Summed up:
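Plated BJ cells (1000/well) rested 5 hr, received compound for 16 hr at 37 °C, then Caspase-Glo 3/7 reagent for 1 hr at room temperature before luminescence reading.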

The nature of assay [8]: Cellular Toxicity (caspase-3) MRC-5 (AID 659). Particulars: MRC-5 cells, luminescence, normalized: DMSO 0%, 10 µM staurosporine 100%; series mostly up to 91.7 µM. The method, boiled down: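 Apoptosis readout in MRC-5 cells: luciferase light generated after caspase 3/7 cleaves a peptide-aminoluciferin substrate, measured post 16 hr compound incubation at 37 °C.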
A short description of assay [9]: Cellular Toxicity (caspase-3) Mesangial (AID 660).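 Also: combined caspase 3 and 7 activity read by Caspase-Glo luminescence; cells exposed to compound for 16 h before the caspase read.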 Particulars: mesangial cells, normalized: DMSO 0%, 100 µM tamoxifen 100%; series mostly up to 91.7 µM. Summed up: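 AC50 values come from Hill-equation fits of caspase 3/7 activation, measured as Caspase-Glo luminescence in human glomerular mesangial cells exposed to compound for 16 h at 37 °C; 100% set by 100 uM tamoxifen.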

The nature of assay [10]: Cellular Toxicity (caspase-3) Hek293 (AID 664).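 Also: cells exposed to compound for 16 h at 37 °C before readout.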 Particulars: HEK293 caspase-3 activation, DMSO = 0%, 100 µM tamoxifen = 100%; series mostly up to 92.2 µM. The method, boiled down: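 Apoptosis readout: Caspase-Glo 3/7 signal in human HEK293 cells following 16-hour compound incubation. Responses scaled between DMSO baseline and 100 uM tamoxifen.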
Assay [11] in a line: Cellular Toxicity (caspase-3) Renal Proximal Tubule (AID 667).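 Also: cells exposed to compound for 16 hours at 37 °C before detection.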 The following applies: renal proximal tubule cells, primary cells freshly taken from rat, solvent-only wells 0%, staurosporine 100%; series mostly up to 91.7 µM. The method, boiled down: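 Caspase-Glo 3/7 read-out, rat primary kidney proximal tubule cells. Compound exposure 16 h, 37 °C; detection after 1 h at RT. Activity scaled to DMSO and 10 uM staurosporine.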

Assay [12] can be described thus: MultiTox-Fluor Cytotoxicity Assay - LYMP1-003 - Live Cells (AID 962).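 Also: 0% = DMSO only and full loss = 92 µM tetraoctylammonium bromide; cytotoxic hits lower the live-cell protease signal.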 Particulars: LYMP1-003 lymphoblastoid cells, MultiTox-Fluor live-cell protease fluorescence; series mostly up to 92.2 µM. Summed up:
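Human lymphoblastoid line LYMP1-003 in complete culture medium, treated 16 hr with titrated compounds. Viable cells quantified via cell-permeant GF-AFC substrate fluorescence; AC50 derived by Hill fitting.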

Assay [13] in a line: Cell Viability - LYMP1-003 - Assay at 40 hr (AID 964). Also: % is scaled to controls: 0 for no effect and ±100 for the full control effect; nearly all actives have a fitted effect of over 60% in size. The following applies: LYMP1-003 lymphoblastoid viability; series mostly up to 92.2 µM. The method, boiled down:
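Acute toxicity is scored as a concentration-dependent loss of intracellular ATP in LYMP1-003 cells (2500/well, complete medium) after 40 hr at 37 C, measured by CellTiter-Glo luminescence; AC50 values derive from standard Hill modelling.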

Assay [14] is described as follows: Cell Viability - LYMP2-011 (AID 969).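 Also: cells exposed to compound for 24 hours; 0% = DMSO only and full inhibition = 92 µM tetraoctylammonium bromide; nearly all actives have a fitted effect of over 60% in size.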 The following applies: LYMP2-011 lymphoblastoid cells viability; series mostly up to 92.2 µM. Summed up:
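Cells seeded at 2500 per well rest 5 hr before compound addition, then incubate 24 hr at 37 C. CellTiter-Glo reagent is added for 30 min at room temperature before luminescence detection.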

Assay [15] in a line: Cell Viability - LYMP2-017 (AID 972).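 Also: cells exposed to compound for 24 hours at 37 °C; % is scaled to controls: 0 for no effect and ±100 for the full control effect; nearly all actives have a fitted effect of over 55% in size.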 The following applies: LYMP2-017 lymphoblastoid cell viability; series mostly up to 92.2 µM. Summed up: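 In this qHTS format, lymphoblastoid cells in complete medium receive test compound for a day at 37 C before ATP content is quantified by luciferase luminescence. Reported AC50 figures come from standard Hill-equation curve fitting.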

Assay [16] in a line: Cell Viability - LYMP2-007 (AID 979).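 Also: cells exposed to compound for 24 h before reading; 0% = DMSO only and the negative end = 92 µM tetraoctylammonium bromide; nearly all actives have a fitted effect of over 60% in size.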 The following applies: LYMP2-007 lymphoblastoid cell viability; series mostly up to 92.2 µM. The method, boiled down: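 Measured via luciferase-based ATP quantitation: lymphoblastoid cells, 24 hr compound exposure at 37 C, AC50 from Hill fits.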
Assay [17] can be described thus: Cell Viability - LYMP2-010 (AID 981).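 Also: cells exposed to compound for 24 hours at 37 °C; % is scaled to controls: 0 for no effect and ±100 for the full control effect; nearly all actives have a fitted effect of over 55% in size.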 The following applies: LYMP2-010 lymphoblastoid cell viability, qHTS; series mostly up to 92.2 µM. Summed up: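 This 24 hr viability screen uses LYMP2-010 lymphoblastoid cells, quantifies ATP via luciferase luminescence, and derives AC50 from Hill fits of qHTS concentration-response data.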
Assay [18] can be described thus: Cell Viability - LYMP2-012 (AID 982).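 Also: cellular ATP by luciferase luminescence where a drop means cytotoxicity; cells exposed to compound for one day before reading; 0% = DMSO only and full loss = 92 µM tetraoctylammonium bromide; nearly all actives have a fitted effect of over 55% in size.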 The following applies: LYMP2-012 lymphoblastoid cell viability qHTS; series mostly up to 92.2 µM.
A short description of assay [19]: Cell Viability - LYMP2-018 (AID 985).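 Also: plate controls were DMSO only for no effect and tetraoctylammonium bromide at 92 µM for full effect; nearly all actives have a fitted effect of over 50% in size.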 The following applies: LYMP2-018 lymphoblastoid cells, viability (qHTS); series mostly up to 92.2 µM. Summed up: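 In this qHTS viability assay, cells are treated for 24 hr and cellular ATP is quantified by luciferase-based luminescence, with tetraoctylammonium bromide as positive control.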
Assay [20] can be described thus: qHTS Assay for Identification of Small Molecule Inducers of Hypoxia Response (AID 2120; active = well fitted curve in the direction sought with a large enough effect in the signal ratio, with a control signal flat, not every such curve was filed as active; the % refers to the signal ratio; also: 0% is about no effect). Particulars: hypoxia response reporter cells, beta-lactamase ratio readout; series mostly up to 104 µM. Summed up:
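HRE-bla ME-180, 2500 cells/well, 0.5% dialyzed FBS medium; cpd titration, 17 h 37 degrees C; CCF4 2.5 h RT; Ex 405, Em 460/530 ratio -> %Activity, AC50.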

`CCCCC(CC)CN` (stereo not given): the Potency was > 92 µM (inactive) in assay [1]; > 92 µM (inactive) in assay [2]; 12.6 µM (active) and inactive in [3]. The activity change, negative = cytotoxicity in assay [4] is -2.68% (inactive) and 2.84% (inactive). Further, the compound was classed as inactive in [5], in assay [6], in assay [7], in assay [8], in assay [9] and in assay [10]. Moreover, the compound was classed as inactive in assay [11] and in assay [20]. The Potency result in [12], in assay [13], in [14], in assay [15], in assay [16] and in assay [17] was “inactive” in each case. Also, the Potency entry in [18] and in assay [19] was “inactive” in each case.

As to `COCC(=O)O`, the Potency in assay [1] and in assay [2] was > 92 µM (inactive) throughout. Besides, the Potency entry in [3], in [12], in assay [13], in assay [14], in assay [15] and in assay [16] was “inactive” in each case. Besides, the Potency entry in assay [17], in assay [18] and in assay [19] was “inactive” in each case. The activity change, negative = cytotoxicity in assay [4] is 2.06% (inactive). Moreover, the result in [5], in assay [6], in assay [7], in assay [8], in [9] and in assay [10] was inactive. In addition, the compound was called inactive in assay [11] and in assay [20].

`OCCNCCO`: the Potency in assay [1] and in assay [2] was > 92 µM (inactive) in each case. The Potency entry in assay [3], in assay [12], in [13], in [14], in assay [15] and in [16] was “inactive” in each case. For the same compound, the Potency result in assay [17], in [18] and in [19] was “inactive” each time. In [4], the activity change, negative = cytotoxicity was 11.5% (inactive). Also, the outcome in [5], in assay [6], in assay [7], in [8], in assay [9] and in [10] was inactive. Besides, the call in [11] and in assay [20] was inactive.

Turning to `Cc1ccc([N+](=O)[O-])cc1N`, the Potency in assay [1] and in [2] was > 92 µM (inactive) in each case. For the same compound, the Potency entry in assay [3], in assay [12], in assay [13], in assay [14], in assay [15] and in [16] was “inactive” in each case. The Potency result in [17], in assay [18] and in assay [19] was “inactive” in each case. In [4], the activity change, negative = cytotoxicity was -1.39% (inactive). Also, the outcome in assay [5], in assay [6], in [7], in assay [8], in assay [9] and in assay [10] was inactive. For the same compound, the result in [11] and in assay [20] was inactive.

Take `CCC(C)c1ccccc1O` (stereo not given): the Potency in [1] and in [2] was > 92 µM (inactive) each time. The Potency entry in assay [3], in [12], in assay [13], in assay [14], in assay [15] and in [16] was “inactive” each time. The Potency entry in assay [17], in assay [18] and in assay [19] was “inactive” in each case. Besides, in assay [4], the activity change, negative = cytotoxicity was 1.63% (inactive) and 2.6% (inactive). Moreover, the result in [5], in assay [6], in assay [7], in [8], in assay [9] and in assay [10] was inactive. Further, the outcome in assay [11] and in [20] was inactive.
